Measured values: PubChem BioAssay (NCATS)
Results filed as inconclusive are left out. Activity calls are given as the source filed them. The call rests on the fitted dose curve; in most records, active means well fitted curve in the direction sought with a large enough effect; inconclusive means small, poorly fitted or top-dose-only effect, or another doubt; inactive means no such curve, though single readings can be large or run the other way.

Assay: Viability counterscreen for agonist of constitutive androstane receptor (CAR) against the NCATS DSHEA and TCM libraries (AID 1794838); further: 0% is about no effect
Details: HepG2 cell viability counterscreen, CAR agonist assay, co-treated with 0.75 µM CAR antagonist; series mostly up to 40 µM; activity change, negative = cytotoxicity: at the top concentration
How it was run: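 Viability by CellTiter-Fluor fluorescence, 405/540 nm, after 1 h at 37C. HepG2-CYP2B6-hCAR cells were exposed 24 h to test substances in presence of 0.75 uM PK11195 (final).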

Row | Structure (SMILES) | activity change, negative = cytotoxicity
1 | Oc1cc(O)c2c(c1)O[C@@H](c1cc(O)c(O)c(O)c1)[C@H](O)C2 | -49% (inactive)
2 | O=C(O[C@@H]1Cc2c(O)cc(O)cc2O[C@@H]1c1ccc(O)c(O)c1)c1cc(O)c(O)c(O)c1 | 5.28% (inactive)
3 | C=C(C)C1CC=C(C)C(O)C1 (stereo not given) | 5.13% (inactive)
4 | CC1=C2[C@H](/C=C(\C)C(=O)O)CC[C@@H](C)[C@H]2CC1 | 0.866% (inactive)
5 | C=C1C[C@@]23CC[C@H]4[C@@](C)(CCC[C@@]4(C)C(=O)O[C@@H]4O[C@H](CO)[C@@H](O)[C@H](O)[C@H]4O[C@@H]4O[C@H](CO)[C@@H](O)[C@H](O)[C@H]4O)[C@@H]2CC[C@]1(O[C@@H]1O[C@H](CO)[C@@H](O)[C@H](O)[C@H]1O[C@@H]1O[C@H](CO)[C@@H](O)[C@H](O)[C@H]1O)C3 | 15.8% (inactive)
6 | CC(C)=CCC[C@](C)(O[C@@H]1O[C@H](CO)[C@@H](O)[C@H](O)[C@H]1O)[C@H]1CC[C@]2(C)[C@@H]1[C@H](O)C[C@@H]1[C@@]3(C)CC[C@H](O)C(C)(C)[C@@H]3[C@@H](O[C@@H]3O[C@H](CO)[C@@H](O)[C@H](O)[C@H]3O)C[C@]12C | -34.1% (inactive)
7 | CC(=O)O[C@@H]1CC[C@@]2(C)[C@@H](CC[C@]3(C)[C@@H]2C(=O)C=C2[C@@H]4[C@@H](C)[C@H](C)CC[C@]4(C)CC[C@]23C)[C@@]1(C)C(=O)O | -50% (inactive)
8 | CC(C)(O)[C@@H]1CC[C@](C)([C@H]2[C@@H](O)C[C@@]3(C)[C@@H]4C[C@H](O)[C@H]5C(C)(C)[C@@H](O[C@@H]6OC[C@@H](O)[C@H](O)[C@H]6O[C@@H]6O[C@H](CO)[C@@H](O)[C@H](O)[C@H]6O)CC[C@@]56C[C@@]46CC[C@]23C)O1 | 5.73% (inactive)
9 | O=C(/C=C/c1ccc(O)c(O)c1)OC1[C@H](O)CC(O)(C(=O)O)C[C@@H]1O (stereo not given in full) | -7.64% (inactive)
10 | C=C(C)[C@H]1CC=C(CO)CC1 | 6.28% (inactive)
11 | CC1=C2[C@H]([C@@H](C)CC[C@@H]2/C=C(\C)C(=O)O)[C@@H](O)C1 | 8.86% (inactive)
12 | O=c1cc(-c2ccc(O)c(O)c2)oc2cc(O[C@@H]3O[C@@H](CO)[C@@H](O)[C@@H](O)[C@H]3O)cc(O)c12 | -42.4% (inactive)
13 | Cc1ccc(O)c(O)c1 | -76.6% [at 68.2 µM] (inactive)
14 | CCCCCCCCC/C=C/C(=O)CCc1ccc(O)c(OC)c1 | -37% (inactive)
15 | CCCCCCCC/C=C/CCCCCCCCCC(=O)O | 2.18% (inactive)
